SMN2 splice enh: SMN2 splice variant enhancement; HEK293 SMN2-luciferase splicing reporter, luminescence, 30-36 h; Potency, µM (titrated, usually from 46.1 µM), inactives show at the top dose activity change, positive = activation, actives largely listed as activators; 210,000 tested, 2.8% active; note: % of control where 0% means no effect; nearly all actives have a fitted effect of over 55% in size
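HEK293 cells carry an SMN2 minigene-luciferase reporter in which exon 7 inclusion puts luciferase in frame. Cells were seeded at 2000 cells/well, attached for 10-12 hours, then exposed to compounds for 30-36 hours at 37C before ONE-Glo luminescence.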
NPC1 promoter act: activators of NPC1 promoter; AID 485313; Huh7 NPC1 promoter luciferase reporter, 24 h; Potency, µM (series often up to 9.22 µM), inactives show top-dose activation, usual class: activators; 320,000 tested, 2.4% active; note: % of control where 0% means no effect; nearly all actives have a fitted effect of over 60% in size
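Huh7 cells stably carrying NPC1 promoter–luciferase, plated in Opti-MEM with 10% FBS for 2 h, were exposed to compound in DMSO for 24 h at 37 °C; luciferase reagent was added for 10 min and luminescence read.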
FLuc modulator: inhibits or activates purified firefly luciferase, miR-21 counter-screen; purified FLuc, Km substrates, luminescence inhibition; Potency, µM (top dose mostly 57.5 µM), for inactives: at the highest dose activity change, negative = inhibition, hits mostly inhibitors; 360,000 tested, 6.9% active;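 note: plate controls were vehicle for no effect and reference inhibitor for full effect; nearly all actives have a fitted effect of over 55% in size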
Target sequence (P08659 whole entry, looked up): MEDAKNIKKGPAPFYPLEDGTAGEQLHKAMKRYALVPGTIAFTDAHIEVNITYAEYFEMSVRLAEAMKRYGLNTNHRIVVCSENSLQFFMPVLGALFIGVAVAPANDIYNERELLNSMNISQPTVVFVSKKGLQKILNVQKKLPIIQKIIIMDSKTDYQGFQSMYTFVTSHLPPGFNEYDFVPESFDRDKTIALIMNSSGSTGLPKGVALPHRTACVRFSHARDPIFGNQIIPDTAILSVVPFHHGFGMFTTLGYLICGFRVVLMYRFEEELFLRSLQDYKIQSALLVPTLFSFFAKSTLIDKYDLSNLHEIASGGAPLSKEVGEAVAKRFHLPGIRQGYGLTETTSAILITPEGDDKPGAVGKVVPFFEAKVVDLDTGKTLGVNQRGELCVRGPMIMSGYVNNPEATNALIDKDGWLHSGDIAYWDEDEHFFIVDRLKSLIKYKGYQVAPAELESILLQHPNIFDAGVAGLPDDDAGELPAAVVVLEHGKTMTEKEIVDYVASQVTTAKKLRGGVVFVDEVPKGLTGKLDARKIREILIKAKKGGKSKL
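Biochemical qHTS of compounds, final roughly 60 µM downward over six points, against 10 nM purified firefly luciferase using Km concentrations of substrates (10 uM D-luciferin, 10 uM ATP) in Tris acetate pH 7.5 buffer; luminescence output.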
ELG1 genotoxic: induces genotoxicity in HEK293T cells with luciferase-tagged ELG1; Potency, µM (titrated, usually from 46 µM), for inactives: top-dose activity change, positive = activation, usual class: activators; 330,000 tested, 1.3% active; HEK293T ELG1-luciferase reporter, luminescence, 16 h; note: % of control where 0% means no effect; nearly all actives have a fitted effect of over 60% in size
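Reporter readout depends on ELG1 protein level, which increases with genetic stress. After 16 hr compound exposure at 37 °C, luciferase activity was quantified using ONE-Glo.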
Rab9 prom act: Rab9 promoter activation. Huh7 Rab9 promoter-luciferase reporter, luminescence, 24 h. Potency, µM (titrated, usually from 9.22 µM), for inactives: at the highest dose activation, negative = inhibition, actives largely listed as activators. 320,000 tested, 2.8% active. AID 485297; note: % of control where 0% means no effect; nearly all actives have a fitted effect of over 60% in size
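Cell-based reporter: Huh7 stable for Rab9 promoter-driven luciferase, plated in reduced-serum medium with 10% FBS at 1500 cells/well, compound-treated 24 h at 37 °C, luminescence read after 10 min reagent.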
Starred values were filed as active, the others as inactive; ? = inconclusive; · = not tested or not shown; ! = not confirmed by another sample; [ ] = dose if it differs, or a comment. In the library only some 7.5% were active in any assay of this set; here they are far more common. Calls come from the whole dose curve; as a rule, active = well fitted curve in the direction sought with a large enough effect; inconclusive = small, poorly fitted or top-dose-only effect, or another doubt; inactive = no such curve, though single readings can be large; an effect the other way counts as inactive or inconclusive. Potency is the fitted concentration of half-maximal effect.

SMILES	SMN2 splice enh	NPC1 promoter act	FLuc modulator	ELG1 genotoxic	Rab9 prom act
Cc1cccc(C(=O)Nc2ccn(C)n2)c1	·	?	?	?	2.51µM*
O=C(c1cc(-c2ccc(Br)cc2)on1)N1CCCC1	·	0.631µM*	1.51µM*	2.06µM*	0.501µM*
Cc1occc1C(=O)NCCc1cccc(Cl)c1	?	?	21.3µM*	?	3.98µM*
Cc1ccc(NC(=O)Nc2ncnc3nc[nH]c23)cc1	·	3.55µM*	12µM*	?	2.82µM*
COc1ccccc1C(=O)Nc1ccc2c(C)cc(=O)oc2c1	·	2µM*	?	?	1.58µM*
COc1ccc(CNC(=O)CSc2ccsc2[N+](=O)[O-])cc1	?	?	16.9µM*	?	2.24µM*
Cc1cc(C)c2sc(N3CCN(C(=O)C4CC4)CC3)nc2c1	·	·	12µM*	·	·
COP(=O)(OC)C(Nc1ccc(Cl)cc1)c1ccccc1 (configuration not stated)	·	1.3%	0.5%	-5.1%	-2.9%
CC(C)(O)c1cc2ccccc2c(=O)o1	·	·	·	3.5%	·
Cn1c(CCNC(=O)c2ccccc2)nc2cc(NC(=O)c3ccco3)ccc21	26.6%	20.8%	?	?	27.5%
CCc1ccccc1NC(=O)CC(C)n1nc(C)cc1C (configuration not stated)	·	·	-1.2%	·	·
Cc1occc1C(=O)N/N=C/c1ccc(Br)s1	·	?	15.1µM*	?	2.82µM*
CCCc1cc2c(n1Cc1ccc(OC)cc1)C(C)C1CN(C(=O)c3ccccc3)C(C)(C(=O)OC)C21 (configuration not stated)	-3.3%	·	·	·	·
Cc1ccnc(SCc2cc(=O)c(OC(=O)c3ccccc3)co2)n1	-15.3%	-5.1%	?	-6.1%	-4.7%
COc1cccc(C(=O)Nc2cc(-c3ccccc3)no2)c1	15.8µM*	·	1.2µM*	·	·
Cc1ccc(Nc2nc(-c3ccc(O)c(O)c3)cs2)nc1	·	-22.7%	3.01µM*	?	-32.8%
CC1(c2ccccc2)NC(=O)N(CC(=O)Nc2cccc(/C=C/c3ccccn3)c2)C1=O (configuration not stated)	·	-0.4%	19µM*	-7.6%	10.4%
COc1ccc(CCNC(=O)C2CCCN(c3ncccn3)C2)cc1 (configuration not stated)	-5.1%	2.2%	5.3%	8.4%	-5.1%
COc1ccc(/C=N/NC(=O)c2sc3nc(C)cc(C)c3c2N)cc1	·	2.2%	9.53µM*	2.5%	1.8%
O=C(Nc1nc2ccccc2c(=O)s1)c1ccc(F)cc1Cl	·	7.6%	3.79µM*	0.2%	0.3%
CCn1cc(S(=O)(=O)Nc2cc(F)ccc2C)cn1	3.5%	-4.2%	7.3%	-5.9%	-7.0%
O=C(O)c1cc(-c2ccc(-c3ccccc3)cc2)nc2cc3ccccc3cc12	-1.3%[9.22 µM]	·	·	·	·
Cc1cc(C)nc(CCNC(=O)C2CCC(=O)N(Cc3ccccc3F)C2)n1 (configuration not stated)	·	-1.0%	-6.7%	3.6%	-5.2%
CCCCC(OC(=O)c1cc2occc2n1C)C(=O)NCC1CCCO1 (configuration not stated)	-3.0%	1.1%	3.9%	-1.3%	15.0%
Cc1c(/C(O)=C2\C(=O)C(=O)N(CCN(C)C)C2c2cccs2)cnn1-c1ccccc1 (configuration not stated)	-18.9%	2.51µM*	?	-1.0%	4.47µM*
SMILES	SMN2 splice enh	NPC1 promoter act	FLuc modulator	ELG1 genotoxic	Rab9 prom act
Cc1ccccc1C(=O)Nc1nnc(SCC(=O)NC2CC2)s1	·	2.51µM*	8.49µM*	?	2.24µM*
CC(=O)c1cccc(NC(=S)NC(=O)C(C)C)c1	13.3%	-0.5%	4.2%	-0.2%	-1.2%
O=C(CCCN1C(=O)/C(=C/c2cccs2)SC1=S)NNC(=O)c1ccc(F)cc1	-9.3%	0.7%	2.6%	0.0%	0.6%
COc1ccc(C(C)=O)c(O)c1	-6.9%	·	·	·	·
c1ccc2c(c1)Cn1nnnc1-2	-7.0%	16.6%	5.0%	-6.5%	12.9%
CCOC(=O)N1CCC(N2Cc3cccc(C(=O)Nc4ccc(OCC)cc4)c3C2=O)CC1	·	0.7%	12µM*	-6.7%	-1.7%
O=C(COC(=O)c1cccc(NC(=O)c2ccco2)c1)c1ccc(Br)cc1	12.8%	?	1.69µM*	9.7%	?
CCCCOc1ccc(C(=O)Nc2cc(-c3ccc(C)cc3)no2)cc1	4.4%	·	4.7%	·	·
N#CCSc1ncnc2ccccc12	-35.9%	-7.3%	-3.8%	-16.2%	-12.3%
Cc1ccc(Cl)cc1NC(=O)COC(=O)CC1CCCCC1	·	-2.5%	-5.3%	-0.2%	2.2%
COC(=O)CSc1ccc2c(N)c(C(=O)OC)sc2c1	?	-2.4%	19µM*	-0.4%	2.3%
COc1ccc(NC(=O)c2cccc(C#N)c2)cc1NS(=O)(=O)c1ccc(F)cc1	20.5%	2.6%	2.7%	-4.4%	-9.0%
COc1ccc(C(=O)Nc2ccc(C(=O)Nc3cccc(C)c3)cc2)cc1	·	-8.2%	2.9%	13µM*	-11.5%
COc1cc(-c2ccno2)ccc1S(=O)(=O)N1CCN(c2ccc(C(C)=O)cc2)CC1	·	·	3.6%	·	·
Cc1nnc(NC(=O)CN2CC(C)OC(C)C2)s1 (configuration not stated)	·	2.7%	2.9%	0.9%	7.6%
Cc1cccc(C(=O)O/N=C/c2c(N3CCOCC3)n(C)c3ccccc23)c1	-79.5%	-12.6%	?	-9.7%	-24.7%
Cc1cccc(NC(=S)NC(=O)c2oc3ccccc3c2C)n1	·	1.26µM*	?	?	1.41µM*
Cc1nc2c(-c3ccc(F)cc3)cnn2c(N)c1-c1ccccc1	·	-4.1%	0.239µM*	0.58µM*	2.9%
O=C(O)CCCN1C(=O)/C(=C\C(Cl)=C\c2ccccc2)SC1=S	·	-38.5%	9.53µM*	-9.4%	-48.5%
CCOC(=O)c1cnc(-c2ccccc2)nc1C(F)(F)F	-3.7%	-2.2%	?	3.4%	5.6%
COc1cccc(/C=C2/C(=O)NN(c3ccccc3)C2=O)c1	·	-1.7%	23.9µM*	-0.8%	0.1%
CCCc1cc(=O)[nH]c(SCCOc2ccc(OCC)cc2)n1	4.0%	0.3%	0.1%	-8.8%	1.4%
N#CCCN(CC(=O)O)S(=O)(=O)c1ccccc1	·	-3.1%	4.0%	0.6%	-0.4%
Cn1c(=O)c2c(nc(Sc3ncnn3CC(=O)NC(C)(C)C)n2C)n(C)c1=O	-2.5%	-3.6%	-2.7%	-5.7%	-8.5%
CC1=CC(=C(C#N)c2nc3ccccc3s2)C=C(C)N1c1ccc(F)cc1	?	23.9%	3.38µM*	12.9%	29.6%
SMILES	SMN2 splice enh	NPC1 promoter act	FLuc modulator	ELG1 genotoxic	Rab9 prom act
c1ccn2cc(-c3ccc4c(c3)OCCO4)nc2c1	0.398µM*	?	0.477µM*	0.291µM*	0.631µM*
COc1ccc(CC(=O)NCC(c2ccc(OC)cc2)N(C)C)cc1 (configuration not stated)	4.9%	2.9%	5.6%	-14.1%	1.4%
Cc1cc(C(=O)OCC(=O)c2ccc3c(c2)OCCO3)c(C)o1	-16.4%	?	9.53µM*	7.9%	8.1%
COC(=O)N/N=C/c1cc(C)n(-c2ccc(F)cc2)c1C	27.7%	0.0%	23.9µM*	?	21.0%
Cc1ccc(C(=O)Nc2sc3c(c2C(=O)O)CCCCC3)o1	12.6µM*	3.55µM*	2.69µM*	2.3%	3.55µM*
O=C(NCc1ccccn1)c1ccc(NS(=O)(=O)c2cccc([N+](=O)[O-])c2)cc1	·	-0.8%	3.0%	1.0%	1.3%
CCOc1ncccc1C(=O)Nc1ccc(F)c(F)c1	1.9%	-1.2%	-6.4%	-4.5%	6.8%
COc1cccc(N2CCN(C(=O)c3ccc4ccccc4c3)CC2)c1	·	-2.2%	-15.2%	-6.4%	0.8%
